Screening results deposited in PubChem BioAssay by several laboratories.
PfHsp90 yeast 2 – growth inhibition of yeast expressing Plasmodium Hsp90; 0.32% of 310,000 active; AID 504621; inhibition, % at 9.4 µM; S. cerevisiae expressing PfHsp90, BacTiter-Glo ATP, 48 h; yeast lacking PDR1 and PDR3 efflux regulators;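 active means every replicate shows inhibition above about 80%, whatever the replicate mean, limit read from the data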;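 further: 0% = DMSO neutral controls and 100% = 20 µM radicicol positive controls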
TIM10 inh – TIM10 yeast growth inhibition; S. cerevisiae TIM10 strain growth, BacTiter-Glo luminescence, 24 h; inhibition, % at 10 µM; 1.4% of 330,000 active; AID 463195;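 active means inhibition of 40% or more at the single tested concentration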;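 further: wild-type TIM10 isogenic control strain grown at permissive 25 °C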
tim10-1 inh – growth inhibitors of tim10-1 mutant yeast; inhibition, % at 20 µM; 2.2% of 330,000 active; S. cerevisiae tim10-1 ts strain growth, BacTiter-Glo, 24 h;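 active means inhibition of at least 40%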;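 further: mutant grown at 25 °C; 0% = DMSO wells with yeast and 100% = wells holding no yeast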
NALP3 yeast inh – blocks the NALP3 inflammasome reconstituted in yeast; Yeast reconstituted NLRP3/ASC/caspase-1, beta-gal luminescence, 24 h; 0.39% of 330,000 active; inhibition, % at 10 µM;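 active means inhibition of 50% or more; inactive means inhibition below 50%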;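 further: plate controls were induced DMSO wells for no effect and uninduced yeast grown without galactose for full effect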
tim23-1 inh – tim23-1 yeast growth inhibition; 1.3% of 330,000 active; inhibition, % at 20 µM; AID 463212; S. cerevisiae tim23-1 growth, BacTiter-Glo luminescence, 24 h;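 active means growth inhibition of the mutant yeast at or above 50%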;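 further: temperature-sensitive mutant grown at 25 °C; plate controls were DMSO-treated mutant yeast for no effect and medium wells lacking yeast for full effect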
SKKanGAS inh – inhibitors of SKKanGAS S. pyogenes growth in kanamycin (SK-promoter or general growth effect); BacTiter-Glo, 6 h; inhibition, % at 7.5 µM; 1.3% of 300,000 active; AID 1662;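 active means mean replicate score, as percent of positive control median, at least 50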;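 further: strain carries kanamycin resistance gene driven by streptokinase promoter and grows in 40 µg/ml kanamycin; loss of luminescence reflects streptokinase promoter inhibition or plain growth inhibition; 0% = median of DMSO wells and 100% = positive control at its reference dose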
tim10-1 confirm – tim10-1 yeast growth inhibition, confirmed; shares compounds with tim10-1 inh; S. cerevisiae tim10-1 ts strain growth, BacTiter-Glo, 24 h; inhibition, % at 20 µM; 56% of 7,400 active; AID 463213;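 active means inhibition of yeast growth at or above a set limit in either of two repeat tests at 20 µM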;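 further: tim10-1 mutant grown at permissive 25 °C to find synthetic lethal compounds; 0% = DMSO yeast wells and 100% = medium wells without yeast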
TIM10 conf – TIM10 yeast growth inhibition, confirmed | shares compounds with TIM10 inh | S. cerevisiae tim10 strain growth, BacTiter-Glo luminescence, 24 h | inhibition, % at 10 µM | 63% of 4,600 active | AID 463215;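 active means inhibition of yeast growth at or above a set limit in either of two replicates at 10 µM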;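 further: this counterscreen used the strain with wild-type TIM10; 0% = yeast with DMSO and 100% = medium wells lacking yeast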
tim23-1 confirm – confirmation of tim23-1 mutant yeast growth inhibitors; shares compounds with tim23-1 inh; S. cerevisiae tim23-1 growth, BacTiter-Glo luminescence, 24 h; inhibition, % at 20 µM; 83% of 4,400 active;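 active means inhibition above about 39% in either of two replicate wells at 20 µM, limit read from the data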;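 further: temperature-sensitive tim23-1 mutant grown at 25 °C; 0% = DMSO wells with yeast and 100% = medium wells without yeast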
Numbers without * were called inactive. Most compounds without a hit are left out; they make up all but 4.6% or so of the library.

What do the screens show for `Cc1cccc2sc(NC(=O)C3CC3)nc12`?
PfHsp90 yeast 2: 11; TIM10 inh: 12; tim10-1 inh: 6; NALP3 yeast inh: 14; tim23-1 inh: 26; SKKanGAS inh: 2

How did O=C(Nc1ncc(Br)s1)C(Cc1ccccc1)n1cccc1 (stereo unspecified) do in these assays?
PfHsp90 yeast 2: 40; TIM10 inh: 58*; tim10-1 inh: 63*; NALP3 yeast inh: -5; tim23-1 inh: 67*; SKKanGAS inh: 18; tim10-1 confirm: 54*; TIM10 conf: 57*; tim23-1 confirm: 54*

What do the screens show for `Fc1cccc(NC(=S)NCCc2ccccc2)c1`?
PfHsp90 yeast 2: -24; TIM10 inh: 23; tim10-1 inh: 37; NALP3 yeast inh: 1; tim23-1 inh: 37; SKKanGAS inh: -10

Results for CC1C/C(=C/c2ccccn2)C(=O)/C(=C/c2ccccn2)C1 (stereo unspecified) ?
PfHsp90 yeast 2: 7; TIM10 inh: 67*; tim10-1 inh: 67*; NALP3 yeast inh: 28; tim23-1 inh: 65*; SKKanGAS inh: -23; tim10-1 confirm: 66*; TIM10 conf: 71*; tim23-1 confirm: 82*

Results for N/C(=N\OC(=O)CCC1CCCCC1)c1ccc([N+](=O)[O-])cc1 ?
TIM10 inh: 60*; tim10-1 inh: 83*; NALP3 yeast inh: -8; tim23-1 inh: 67*; SKKanGAS inh: -9; tim10-1 confirm: 79*; TIM10 conf: 51*; tim23-1 confirm: 70*

How did CCOC(=O)C1=C(Cc2ccc(Cl)cc2)C(=O)c2ccccc2C1=O do in these assays?
PfHsp90 yeast 2: 105*; TIM10 inh: 57*; tim10-1 inh: 64*; NALP3 yeast inh: 1; tim23-1 inh: 67*; SKKanGAS inh: 21; tim10-1 confirm: 67*; TIM10 conf: 58*; tim23-1 confirm: 63*

What do the screens show for `O=C(CSc1ccc(Cl)cc1)N/N=C/c1ccc([N+](=O)[O-])o1`?
PfHsp90 yeast 2: 2; TIM10 inh: 33; tim10-1 inh: 62*; NALP3 yeast inh: 8; tim23-1 inh: 55*; SKKanGAS inh: inconclusive; tim10-1 confirm: 37*; tim23-1 confirm: 57*

What do the screens show for `O=C(CSc1ccc(Cl)cc1)NC1=NN(c2ccccc2)C(=O)C1`?
PfHsp90 yeast 2: 8; TIM10 inh: 11; tim10-1 inh: 48*; NALP3 yeast inh: 19; tim23-1 inh: 63*; SKKanGAS inh: 77*; tim10-1 confirm: 17; tim23-1 confirm: -12

How did N/C(=N\OC(=O)C1CCCCC1)c1ccc(Br)cc1 do in these assays?
PfHsp90 yeast 2: 4; TIM10 inh: 45*; tim10-1 inh: 61*; NALP3 yeast inh: 8; tim23-1 inh: 68*; SKKanGAS inh: 5; tim10-1 confirm: 55*; TIM10 conf: 66*; tim23-1 confirm: 75*

What do the screens show for `COc1cc(C=c2c3ccccc3n3c2cc(-c2ccccc2)[n+]3C)cc(OC)c1OC`?
PfHsp90 yeast 2: -12

How did CCCn1c(CCNC(=O)c2ccco2)nc2ccccc21 do in these assays?
PfHsp90 yeast 2: 2; TIM10 inh: -5; tim10-1 inh: 3; NALP3 yeast inh: 16; tim23-1 inh: 3; SKKanGAS inh: 0

What do the screens show for `Cc1ccccc1Nc1nc(N)c2ccccc2n1`?
PfHsp90 yeast 2: 42; TIM10 inh: 23; tim10-1 inh: 28; NALP3 yeast inh: 17; tim23-1 inh: 27; SKKanGAS inh: 18

Results for O=S(=O)(NC12CC3CC(CC(C3)C1)C2)c1ccc(F)cc1 ?
PfHsp90 yeast 2: 0; TIM10 inh: 12; tim10-1 inh: 48*; NALP3 yeast inh: 32; tim23-1 inh: 55*; SKKanGAS inh: 0; tim10-1 confirm: 30*; tim23-1 confirm: 49*

How did CCn1c(/C=C2/C(=O)N(C)c3ccccc32)nc2ccccc2c1=O do in these assays?
TIM10 inh: 37; tim10-1 inh: 50*; NALP3 yeast inh: 24; tim23-1 inh: 54*; SKKanGAS inh: -3; tim10-1 confirm: 32*; tim23-1 confirm: 58*

Results for C=C(CC)C(=O)c1ccc(OCC(=O)O)c(Cl)c1Cl ?
PfHsp90 yeast 2: 4; TIM10 inh: 54*; tim10-1 inh: 65*; NALP3 yeast inh: 12; tim23-1 inh: 68*; SKKanGAS inh: 18; tim10-1 confirm: 55*; TIM10 conf: 57*; tim23-1 confirm: 89*

Results for CCc1ccc(CN(C)C(=O)C2CCC(=O)N(Cc3ccccn3)C2)cc1 (stereo unspecified) ?
PfHsp90 yeast 2: 10; TIM10 inh: -9; tim10-1 inh: 4; NALP3 yeast inh: 12; tim23-1 inh: -8; SKKanGAS inh: -6

How did CC(=O)NCCC(=O)Nc1cc(S(=O)(=O)N2CCOCC2)ccc1Oc1ccc(F)cc1 do in these assays?
PfHsp90 yeast 2: -15; TIM10 inh: -4; tim10-1 inh: 8; NALP3 yeast inh: 29; tim23-1 inh: 7; SKKanGAS inh: -1

How did COc1cccc2nc3cc(C)c(C)cc3nc12 do in these assays?
PfHsp90 yeast 2: 66; TIM10 inh: 43*; tim10-1 inh: 64*; NALP3 yeast inh: 21; tim23-1 inh: 50*; SKKanGAS inh: 54*; tim10-1 confirm: 53*; TIM10 conf: 33*; tim23-1 confirm: 54*

Results for COc1cccc(OC)c1C(=O)NCCc1ccccc1 ?
PfHsp90 yeast 2: -3; TIM10 inh: -33; tim10-1 inh: -25; NALP3 yeast inh: -2; tim23-1 inh: 0; SKKanGAS inh: 2

Results for Fc1cc(F)cc(NC(=S)Nc2ccccc2N2CCOCC2)c1 ?
PfHsp90 yeast 2: -15; TIM10 inh: 23; tim10-1 inh: 33; NALP3 yeast inh: 11; tim23-1 inh: 48; SKKanGAS inh: -7

How did Cc1nc(Nc2ccc(Cl)c(Cl)c2)sc1C(=O)Nc1ccccc1 do in these assays?
PfHsp90 yeast 2: -33; TIM10 inh: 53*; tim10-1 inh: 59*; NALP3 yeast inh: 38; tim23-1 inh: 36; SKKanGAS inh: 91*; tim10-1 confirm: 32*; TIM10 conf: 69*

Results for CCN1/C(=C/c2ccc3cc(C)ccc3[n+]2CC)Sc2ccc3sccc3c21 ?
PfHsp90 yeast 2: 101*; TIM10 inh: 68*; tim10-1 inh: 46*; NALP3 yeast inh: 39; tim23-1 inh: 60*; SKKanGAS inh: 115*; tim10-1 confirm: 45*; TIM10 conf: 74*; tim23-1 confirm: 69*
